This experiment is described as follows: ACEA_ER_AUC_viability: ACEA Biosciences xCELLigence Real-Time Cell Analysis on Estrogen Receptor Agonism for Viability (AID 2283782).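 Further: hit means loss of impedance signal meaning reduced cell growth or viability.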 In outline: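 Viability endpoint: reduced impedance area under the curve relative to DMSO, recorded by real-time electrode sensing over ~80 h of continuous exposure. Duplicate plates of T47D in hormone-depleted medium; eight concentrations, 1:4 dilutions, 100 uM maximum.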

Results filed as inconclusive are left out. Activity calls are given as the source filed them. How the source made its calls: active means hit-call score of the fitted dose curve at least 0.9, where 1 is the maximum; inconclusive means response in the unintended direction; inactive means score below 0.9.

On to `CC(=O)CC(=O)Nc1ccc(C)cc1C`, for which the call was inactive.
On the same count and under the same terms, with `CCOc1ccc(NC(=O)CC(C)=O)cc1` the entry was “inactive”.
Turning to `CN(C)C(=S)SC(=S)N(C)C`, the concentration at half-maximal activity (AC50) was 90.3 µM (active).
Still for that read-out and setting: next, `C=CC(=O)OCCC#N`: 66.7 µM (active).
As for `COC(=O)C=C(C)CCC=C(C)C`, the result was inactive.
Still for that read-out and setting: next, `COc1ccc(COC(C)=O)cc1`: “inactive”.
Still for that read-out and setting: with `CC(C)CCOC(=O)c1ccccc1` the entry was “inactive”.
With `CC/C=C\CC/C=C/CO`, the concentration at half-maximal activity (AC50) is 50 µM (active).
Consider `CC(C)=CCCC(C)CC(=O)O` (stereo unspecified), for which the outcome was inactive.
Take `NCc1ccco1`: the molecule was classed as inactive.
As to `CC1C2CC(CC2C2CCCC(O)C2)C1(C)C` (stereo unspecified), the AC50 is 84.8 µM (active).
For `CCc1ncc(C)[nH]1`, the molecule was called inactive.
Turning to `C/C=C(\C)C(=O)OCCc1ccccc1`, the AC50 was 67.4 µM (active).
Same read-out and setting: next, `CC(=O)C1(C)CC2=C(CCCC2(C)C)CC1C` (stereo unspecified): 50 µM (active); `C=C(C)CNCC`: 25.7 µM (active); `O=C(O)CCCCCCCCCCCC(=O)O`: 50 µM (active).
As to `O=C1OC2(c3ccccc31)c1ccc(O)c(Br)c1Oc1c2ccc(O)c1Br`, the result was inactive.
The same measure, in the same setting: next, `O=CN1CCOCC1`: “inactive”; `CC(=O)OCCCc1ccccc1`: “inactive”.
In the case of `CCCC[P+](CCCC)(CCCC)CCCC`, the AC50 was 91.7 µM (active).
Regarding `c1ccc(CCc2ccccc2)cc1`, the call was inactive.
`CCCCCCCCCC(C)C=O` (stereo unspecified): the result was inactive.
Regarding `CCCCCCC(O)CCCCCCCCCCC(=O)O` (stereo unspecified), the outcome was inactive.
Take `COC(C)(C)CC(C)=O`: the result was inactive.
The same measure, in the same setting: next, `CCCCCC(=O)CC`: “inactive”; `NC(=S)NNC(N)=S`: “inactive”.

As a reminder, the AC50 is the concentration giving half of the maximal activity seen.

(Values after PubChem BioAssay (EPA / NIEHS).)
